Experimental data taken from PubChem BioAssay (NCI).
Several values for one entry are separate records, joined by “and”; a condition that tells them apart may be missing. Equal values may be shown once. About 83,000 compounds went through this panel and 20% of them were active in at least one assay; those are over-represented in the sample as a whole.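 A percent growth of 40 corresponds to 60% growth inhibition; 0 means no net growth; -100 means all cells died. Active threshold: below 10.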 Activity calls are given as the source filed them.

How the values were obtained:
Assay in all cases: NCI-60 one-dose screen, 48 h (100 = growth as untreated, 0 = no growth, -100 = all killed)
Details in all cases: 10 µM unless noted
[1] = system: SK-MEL-2 melanoma
[2] = system: EKVX NSCLC
[3] = system: SN12C renal
[4] = system: UO-31 renal
[5] = system: TK-10 renal
[6] = system: ACHN renal
[7] = system: CAKI-1 renal
[8] = system: A498 renal
[9] = system: CCRF-CEM leukemia
[10] = system: MOLT-4 leukemia

| Compound | growth [1] | growth [2] | growth [3] | growth [4] | growth [5] | growth [6] | growth [7] | growth [8] | growth [9] | growth [10] |
| --- | --- | --- | --- | --- | --- | --- | --- | --- | --- | --- |
| Cc1ccc(-c2nc3nc(-c4ccccc4)nc(N4CCCNCC4)c3o2)cc1 | -2.85% (active) | 39% (inactive) | -87.9% (active) | -98.1% (active) | -60% (active) | -98.9% (active) | -9.04% (active) | 98.4% (inactive) | -75.8% (active) | -68.1% (active) |
| C[C@@H]1CC[C@@H]2[C@@H]1[C@H](OC(=O)/C=C/c1ccccc1)[C@]1(c3ccccc3)C[C@@H](NC(=O)CO)[C@@]2(C)O1 | 107% (inactive) | 90.2% (inactive) | 86.8% (inactive) | 69.7% (inactive) | 112% (inactive) | 79.1% (inactive) | 70.1% (inactive) | -3.59% (active) | 99.8% (inactive) | 84% (inactive) |
| CCn1cc(C(=O)NN=C2CCCC2)c(=O)c2ccc(C)nc21 | 96.5% (inactive) | 88.8% (inactive) | 81% (inactive) | 81.3% (inactive) | 100% (inactive) | 86.6% (inactive) | 84.2% (inactive) | 66.7% (inactive) | 89.7% (inactive) | 100% (inactive) |
| CCNC(=O)Oc1ccc(/C(=C(/C)Cc2ccc(OC)cc2)c2ccc(OCCN(CC)CC)cc2)cc1 | 86.5% (inactive) | 69.6% (inactive) | 68.6% (inactive) | 43.1% (inactive) | 65.9% (inactive) | 81.5% (inactive) | 61.4% (inactive) | 80% (inactive) | 35.6% (inactive) | 14.7% (inactive) |
| COc1ccc2c(O)c(/C=C3\N=Nc4nc(C)ccc43)oc2c1CC1CCNCC1 | 95.5% (inactive) | 63.4% (inactive) | 60.3% (inactive) | 70.6% (inactive) | 79.1% (inactive) | 69.2% (inactive) | 83.1% (inactive) | 44.7% (inactive) | 63.3% (inactive) | 48.1% (inactive) |
| CCOC(=O)CC1CSC(c2cccc(Cl)c2)=N1 (stereo not given) | 109% (inactive) | 100% (inactive) | 106% (inactive) | 96.4% (inactive) | 92.1% (inactive) | 109% (inactive) | 97.8% (inactive) | 81.9% (inactive) | 102% (inactive) | 95% (inactive) |
| Fc1ccc(NC(c2ccc(F)cc2)C2CCN(CCCCc3ccccc3)CC2)cc1 (stereo not given) | 69.6% (inactive) | 52.9% (inactive) | 29% (inactive) | 38.8% (inactive) | 49% (inactive) | 53.8% (inactive) | 49.1% (inactive) | 17.2% (inactive) | 8.3% (active) | 4.36% (active) |
| O=Nc1c(O)ccc2ccccc12 | 36.5% (inactive) and 107% (inactive) | 91.4% (inactive) | 4.86% (active) and 93.6% (inactive) | 55.3% (inactive) and 52.1% (inactive) | 115% (inactive) | 57.7% (inactive) and 83.3% (inactive) | 71.2% (inactive) and 96.3% (inactive) | 84.6% (inactive) and 99.1% (inactive) | 20.6% (inactive) and 58.4% (inactive) | 71.3% (inactive) and 72.6% (inactive) |
| CC(=O)c1c(C)nc(SCC(=O)Nc2ccc(Cl)cc2)n1-c1ccc(Cl)cc1 | 94% (inactive) | 95.5% (inactive) | 87% (inactive) | 80.9% (inactive) | 99.5% (inactive) | 93.7% (inactive) | 81.7% (inactive) | 83.2% (inactive) | 87.5% (inactive) | 64.1% (inactive) |
| COC(=O)/C=C1/SC(=Nc2ccc([N+](=O)[O-])cc2)N(CCc2c[nH]c3ccccc23)C1=O | 68.1% (inactive) | 87.2% (inactive) | 58.8% (inactive) | 48.8% (inactive) | 103% (inactive) | 64.6% (inactive) | 73.1% (inactive) | 78.2% (inactive) | 8.51% (active) | -2.1% (active) |
| CCOC(=O)C1=C(C)NC(=O)NC1c1c(Cl)n(-c2ccccc2)c2ccccc12 (stereo not given) | 102% (inactive) | 96.8% (inactive) | 92.7% (inactive) | 54.2% (inactive) | 98.9% (inactive) | 85.1% (inactive) | 70.7% (inactive) | 78.2% (inactive) | 3.16% (active) | 78.8% (inactive) |
| O=C(Nc1ccc(Cl)c(Cl)c1)Nc1ccc(Cl)c(Cl)c1 | -78.9% (active) and 45.5% (inactive) | 23.1% (inactive) | -83.4% (active) and 14.8% (inactive) | -88.8% (active) and -9.62% (active) | -96.9% (active) and 35.3% (inactive) | -85.8% (active) and 7.07% (active) | -90.8% (active) and -2.12% (active) | -90.1% (active) and -0.946% (active) | -14% (active) and 21.4% (inactive) | -28.5% (active) and 20.8% (inactive) |
| CC[C@H](C)[C@H](NC(=O)[C@H](CCCCN)NC(=O)[C@H](CCCCN)NC(=O)[C@@H](NC(=O)[C@@H](NC(=O)[C@@H](N)Cc1cnc[nH]1)[C@@H](C)CC)[C@@H](C)CC)C(=O)N[C@@H](CCCNC(=N)N)C(=O)N[C@H](C(=O)N[C@@H](Cc1c[nH]c2ccccc12)C(=O)N[C@@H](Cc1ccc(O)cc1)C(=O)N[C@@H](CCCNC(=N)N)C(=O)N[C@@H](CCCCN)C(=O)N[C@@H](C)C(=O)N[C@@H](Cc1c[nH]c2ccccc12)C(=O)N[C@@H](Cc1cnc[nH]1)C(=O)N[C@H](C(=O)N[C@@H](CC(C)C)C(=O)NCC(=O)N[C@@H](CCCCN)C(=O)N[C@H](C(N)=O)C(C)C)C(C)C)[C@@H](C)O | 12.7% (inactive) | -26.4% (active) | 12.1% (inactive) | 81.9% (inactive) | -16.8% (active) | 70.8% (inactive) | 17.5% (inactive) | 66.2% (inactive) | 76.2% (inactive) | 56.7% (inactive) |
| O=C(/C=C/c1ccccc1)c1cccs1 | 105% (inactive) and 107% (inactive) | 97.6% (inactive) and 94.7% (inactive) | 96.7% (inactive) and 94.1% (inactive) | 88.9% (inactive) and 94.1% (inactive) | 95.5% (inactive) and 103% (inactive) | 100% (inactive) and 110% (inactive) | 99.9% (inactive) and 93.7% (inactive) | 94.4% (inactive) and 91.6% (inactive) | 82.7% (inactive) | 109% (inactive) and 96% (inactive) |
| COc1ccc(C(CC(=O)c2ccc3c(c2)OCO3)C(=O)O)cc1OC (stereo not given) | 114% (inactive) and 87.8% (inactive) | 99.9% (inactive) | 98% (inactive) and 102% (inactive) | 113% (inactive) and 83.3% (inactive) | 109% (inactive) and 108% (inactive) | 118% (inactive) and 98.7% (inactive) | 91.4% (inactive) and 95.3% (inactive) | 104% (inactive) and 106% (inactive) | 96% (inactive) and 97.5% (inactive) | 108% (inactive) and 96.1% (inactive) |
| O=C(NCc1ccc(Cn2c(=O)sn(-c3ccc(Cl)cc3)c2=O)cc1)OCc1ccc2c(Cl)cc(Cl)c(O)c2n1 | 74.3% (inactive) | 44% (inactive) | 38.1% (inactive) | 13% (inactive) | 63.7% (inactive) | 26% (inactive) | 52.1% (inactive) | 70.1% (inactive) | 31.9% (inactive) | 19.3% (inactive) |
| Clc1ccc(/C=N\N2CCCCCC2)cc1 | 122% (inactive) and 106% (inactive) | 88.7% (inactive) and 90.9% (inactive) | 90.9% (inactive) and 106% (inactive) | 88.4% (inactive) | 105% (inactive) and 103% (inactive) | 99.5% (inactive) and 102% (inactive) | 124% (inactive) and 94.9% (inactive) | 79.6% (inactive) | 101% (inactive) | 109% (inactive) and 99.4% (inactive) |
| COc1ccc(CN2CCc3c(Cl)nc(N)nc3C2=O)c(OC)c1 | -30.2% [100 µM] (active) | 5.84% [100 µM] (active) | 17.2% [100 µM] (inactive) | 27.9% [100 µM] (inactive) | 22.2% [100 µM] (inactive) | 32.3% [100 µM] (inactive) | 23.4% [100 µM] (inactive) | 35.7% [100 µM] (inactive) | 3.61% [100 µM] (active) | 13% [100 µM] (inactive) |
| CCNC(=S)n1nc(SC)c(C(=O)OCC)c1N | 105% (inactive) | 101% (inactive) | 97.6% (inactive) | 77.8% (inactive) | 106% (inactive) | 96.7% (inactive) | 86.7% (inactive) | 97.5% (inactive) | 106% (inactive) | 81.3% (inactive) |
| O=C(O)C1C2CCC1C(O)C2 (stereo not given) | 97.7% (inactive) and 95.5% (inactive) | 110% (inactive) | 104% (inactive) and 102% (inactive) | 81.6% (inactive) and 82% (inactive) | 93.1% (inactive) and 98.2% (inactive) | 106% (inactive) and 104% (inactive) | 100% (inactive) and 98.3% (inactive) | 116% (inactive) and 113% (inactive) | 101% (inactive) and 93.9% (inactive) | 93.6% (inactive) and 93.5% (inactive) |
| O=C1C(c2c[nH]c3ccccc23)=C(c2coc3cc(Br)ccc23)C(=O)N1O | 97.4% (inactive) | 84.3% (inactive) | 97.9% (inactive) | 73.4% (inactive) | 137% (inactive) | 110% (inactive) | 100% (inactive) | 54.4% (inactive) | 89.4% (inactive) | 98.9% (inactive) |
| COc1ccc(Cl)cc1Nc1nc(C(F)(F)F)ccc1C(=O)N/N=C/c1ccc(N(C)C)cc1 | 82.5% (inactive) | 121% (inactive) | 98.2% (inactive) | 98.3% (inactive) | 95.9% (inactive) | 96.6% (inactive) | 116% (inactive) | 109% (inactive) | -17.6% (active) | 90.4% (inactive) |
